The list is not random: actives were taken first. Their share in the collection is about 2%.
CHO-K1 Ca antag – counter-screen for M1 antagonists: effect in parental CHO-K1 cells. ATP-induced calcium, Fluo-8 fluorescence. AID 602250. 360,000 tested, 0.6% active. inhibition, % at 3 µM;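 active = inhibition above a per-plate cutoff, the plate's mean sample inhibition plus 3 SD, cut at about 24% in these data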;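 note: 0% = DMSO plus EC80 ATP and 100% = DMSO alone without ATP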
CHRM4 PAM – human M4 muscarinic receptor positive allosteric modulators, primary screen, CHO-K1 cells, Fluo-8 calcium fluorescence | Muscarinic acetylcholine receptor M4 (Homo sapiens), P08173 | CHO-K1 hM4/Gqi5, ACh EC20; 0% = ACh EC20, 100% = maximal ACh | activation, % at 3 µM | 360,000 tested, 0.4% active | AID 624126, 2012;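 active = activation above its plate's cutoff, the mean activation of sample wells plus 3 SD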
Target sequence (P08173 whole entry, looked up): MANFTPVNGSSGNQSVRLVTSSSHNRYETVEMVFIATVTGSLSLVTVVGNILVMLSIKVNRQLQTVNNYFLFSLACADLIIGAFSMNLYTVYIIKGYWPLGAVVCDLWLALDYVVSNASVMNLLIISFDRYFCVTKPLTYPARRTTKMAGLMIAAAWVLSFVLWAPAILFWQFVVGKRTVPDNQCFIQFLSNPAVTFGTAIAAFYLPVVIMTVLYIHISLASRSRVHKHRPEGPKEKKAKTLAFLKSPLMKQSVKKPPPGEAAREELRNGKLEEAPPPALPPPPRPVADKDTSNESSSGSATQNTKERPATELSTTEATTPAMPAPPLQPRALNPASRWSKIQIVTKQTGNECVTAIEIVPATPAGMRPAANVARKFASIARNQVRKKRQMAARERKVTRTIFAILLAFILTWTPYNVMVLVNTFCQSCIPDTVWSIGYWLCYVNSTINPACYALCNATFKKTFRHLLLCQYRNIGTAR
CHO-K1 Ca ag – counter-screen for M1 agonists: effect in parental CHO-K1 cells. Fluo-8 calcium fluorescence; scaled to maximal ATP response, vehicle zero. 360,000 tested, 0.48% active. activation, % at 3 µM; in the data active = activation above about 15%;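 note: untransfected CHO-K1 host cells lacking M1 receptor as counterscreen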
CHRM4 agonist – human M4 muscarinic receptor agonists, primary screen, CHO-K1 cells, Fluo-8 calcium fluorescence; Muscarinic acetylcholine receptor M4 (Homo sapiens), P08173; CHO-K1 hM4/Gqi5; vehicle 0%, full acetylcholine response 100%; activation, % at 3 µM; 360,000 tested, 0.14% active; AID 624127, 2012;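 active = activation above the run mean over all test wells plus 3 SD, cut at about 32% in these data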;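 note: peak over basal fluorescence ratio per well then scaled between controls; 0% = DMSO wells and 100% = acetylcholine at EC100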
M1 PAM parental – nonselective calcium activators in parental CHO-K1 cells, primary screen, counter-screen for M1 PAM project, cell-based, Fluo-8 calcium fluorescence, full deck, 1536-well. 360,000 tested, 0.02% active. AID 602247, 2012. activation, % at 3 µM. ATP EC20; 0% at ATP EC20, 100% at ATP max;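 active = activation above the run cutoff, the mean activation of all test compounds plus 3 SD, cut at about 40% in these data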;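 note: peak over basal fluorescence ratio in a 140 s read after ATP addition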
M4 antag – human M4 muscarinic receptor antagonists, primary screen, CHO cells, Fluo-8 calcium fluorescence; Muscarinic acetylcholine receptor M4 (Homo sapiens), P08173; CHO-hM4 cells, ACh EC80; inhibition, % at 3 µM; 360,000 tested, 0.73% active;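 active = inhibition above its plate's cutoff, the mean inhibition of sample wells plus 3 SD, cut at about 27% in these data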;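 note: 0% = acetylcholine EC80 with DMSO and 100% = DMSO without agonist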
* marks the source's active call; other numbers are inactive results.

What do the screens show for `CCOC(=O)N1CCN(C(=O)c2ccc(CS(=O)c3cccc(C)c3)o2)CC1` (centres undefined)?
CHO-K1 Ca antag: -2.1; CHRM4 PAM: 4.0; CHO-K1 Ca ag: 0.6; CHRM4 agonist: 1.4; M1 PAM parental: 12.2; M4 antag: -3.1

How did Cc1ccccc1CSc1nnc(-c2ccncc2)o1 do in these assays?
CHO-K1 Ca antag: 2.6; CHRM4 PAM: -1.2; CHO-K1 Ca ag: 24.2*; CHRM4 agonist: 1.4; M1 PAM parental: 2.3; M4 antag: 1.3

How did COC(=O)[C@H](NC(=O)c1cc([C@@H](NC(=O)OC(C)(C)C)C(C)C)sc1N)C(C)C do in these assays?
CHRM4 PAM: 5.5; CHRM4 agonist: 0.8; M4 antag: -7.6

What do the screens show for `Cc1ncsc1CCOC(=O)c1ccc(Cl)cc1`?
CHO-K1 Ca antag: -14.1; CHRM4 PAM: 23.9*; CHO-K1 Ca ag: 0.7; CHRM4 agonist: 1.8; M1 PAM parental: 11.8; M4 antag: -9.5

Results for Cc1cc(C)nc(/N=C(\N)Nc2cccc(OCc3ccccc3)c2)n1 ?
CHO-K1 Ca antag: 21.7; CHRM4 PAM: -17.0; CHO-K1 Ca ag: 46.5*; CHRM4 agonist: 81.4*; M1 PAM parental: -29.9; M4 antag: 68.3*

How did O=C(NC1CCCN(Cc2ccc(Cl)cc2)C1)c1ccnc(Cl)c1 (centres undefined) do in these assays?
CHO-K1 Ca antag: -8.3; CHRM4 PAM: -6.8; CHO-K1 Ca ag: 1.7; CHRM4 agonist: 1.6; M1 PAM parental: 6.4; M4 antag: 5.6

How did CCn1nnnc1SCC(=O)Nc1ccc(OCc2ccccc2)cc1 do in these assays?
CHO-K1 Ca antag: -3.8; CHRM4 PAM: 27.1*; CHO-K1 Ca ag: 0.1; CHRM4 agonist: 2.1; M1 PAM parental: 16.6; M4 antag: -6.8

What do the screens show for `Cc1ccc(C(=O)N/N=C/c2cccnc2)cc1Cl`?
CHO-K1 Ca antag: 5.7; CHRM4 PAM: 12.6; CHO-K1 Ca ag: -0.7; CHRM4 agonist: 1.6; M1 PAM parental: 5.6; M4 antag: -16.7

What do the screens show for `CC(C)(C)C(=O)/C=c1\s/c(=C\c2ccc(-c3ccc([N+](=O)[O-])cc3)o2)c(=O)n1CC(=O)NC(N)=O`?
CHO-K1 Ca antag: 26.5*; CHRM4 PAM: -9.2; CHO-K1 Ca ag: 15.9*; CHRM4 agonist: 9.3; M1 PAM parental: -10.5; M4 antag: 17.1

What do the screens show for `O=C(Cc1ccc([N+](=O)[O-])cc1)Nc1cccc(C(F)(F)F)c1`?
CHO-K1 Ca antag: 7.4; CHRM4 PAM: -6.9; CHO-K1 Ca ag: 7.2; CHRM4 agonist: 7.9; M1 PAM parental: -3.5; M4 antag: -4.4

What do the screens show for `COc1ccc(C(=O)Oc2cc(C)[nH]c(=O)c2[N+](=O)[O-])c(OC)c1`?
CHO-K1 Ca antag: 12.2; CHRM4 PAM: 5.3; CHO-K1 Ca ag: 0.5; CHRM4 agonist: 0.9; M1 PAM parental: 9.4; M4 antag: -6.2

What do the screens show for `COC(=O)C1=CN(c2ccc(OC)cc2)C=C(C(=O)OC)C1c1ccc([N+](=O)[O-])cc1`?
CHO-K1 Ca antag: -1.8; CHRM4 PAM: 20.0*; CHO-K1 Ca ag: -0.3; CHRM4 agonist: 0.1; M1 PAM parental: -10.2; M4 antag: -8.9

What do the screens show for `Cc1ccccc1CN(C)C(=O)CNC(=O)c1ccc2ccccc2c1`?
CHO-K1 Ca antag: -13.5; CHRM4 PAM: -3.6; CHO-K1 Ca ag: 4.4; CHRM4 agonist: 6.8; M1 PAM parental: 8.0; M4 antag: 1.0

Results for CCN(C(=O)C1CCCN1S(=O)(=O)c1cccc2nsnc12)c1ccccc1 (centres undefined) ?
CHO-K1 Ca antag: -3.4; CHRM4 PAM: 5.7; CHO-K1 Ca ag: 0.6; CHRM4 agonist: 1.2; M1 PAM parental: -17.5; M4 antag: -13.8

What do the screens show for `O=C(O)CCCn1cc(NC(=O)c2ccc(F)cc2)cn1`?
CHO-K1 Ca antag: 0.8; CHRM4 PAM: 2.0; CHO-K1 Ca ag: -0.2; CHRM4 agonist: 0.0; M1 PAM parental: 7.6; M4 antag: 24.4

What do the screens show for `Cc1ccc(CCC(=O)Nc2ccc([N+](=O)[O-])cc2)o1`?
CHO-K1 Ca antag: 2.0; CHRM4 PAM: -4.4; CHO-K1 Ca ag: 0.4; CHRM4 agonist: 1.8; M1 PAM parental: -18.4; M4 antag: -2.5

What do the screens show for `OC(COC(c1ccccc1)c1ccccc1)CN1CCc2ccccc2C1` (centres undefined)?
CHO-K1 Ca antag: -1.1; CHRM4 PAM: -10.8; CHO-K1 Ca ag: 3.6; CHRM4 agonist: 3.7; M1 PAM parental: 11.8; M4 antag: 2.1

What do the screens show for `CCC(c1nnnn1Cc1ccc(F)cc1)N1CCN(C)CC1` (centres undefined)?
CHO-K1 Ca antag: -17.0; CHRM4 PAM: 24.3*; CHO-K1 Ca ag: 0.3; CHRM4 agonist: 1.6; M1 PAM parental: 14.2; M4 antag: -16.1

What do the screens show for `Clc1ccc(CNc2ncnc3[nH]ncc23)c(Cl)c1`?
CHO-K1 Ca antag: 12.0; CHRM4 PAM: -0.1; CHO-K1 Ca ag: 0.6; CHRM4 agonist: 5.3; M1 PAM parental: -2.4; M4 antag: 0.9

What do the screens show for `Cc1ccc(S(=O)(=O)N(C)CC(=O)N2CCN(Cc3ccccc3)CC2)cc1`?
CHO-K1 Ca antag: -8.3; CHRM4 PAM: 4.2; CHO-K1 Ca ag: 1.4; CHRM4 agonist: 4.1; M1 PAM parental: 14.8; M4 antag: -12.7

Results for CN(C)S(=O)(=O)c1cccc(NC(=O)c2cc(-c3cccs3)nc3ccccc23)c1 ?
CHO-K1 Ca antag: 5.1; CHRM4 PAM: -32.5; CHO-K1 Ca ag: 7.2; CHRM4 agonist: 21.5; M1 PAM parental: 16.1; M4 antag: 31.2*

What do the screens show for `Cc1nn(CCCC(=O)Nc2cccnc2Cl)c(C)c1[N+](=O)[O-]`?
CHO-K1 Ca antag: -11.2; CHRM4 PAM: 11.7; CHO-K1 Ca ag: 0.6; CHRM4 agonist: 0.8; M1 PAM parental: 2.5; M4 antag: 28.8*

How did CS(=O)(=O)N1c2ccccc2[C@]2(Br)C[C@H]3C(=O)N[C@@H](Cc4ccccc4)C(=O)N3[C@H]12 do in these assays?
CHO-K1 Ca antag: -1.1; CHRM4 PAM: 5.5; CHO-K1 Ca ag: 0.8; CHRM4 agonist: 4.0; M1 PAM parental: -12.2; M4 antag: 4.8

How did CCOc1cccc2cc(C(=O)Oc3ccc(OC)cc3)c(=O)oc12 do in these assays?
CHO-K1 Ca antag: -0.8; CHRM4 PAM: 2.2; CHO-K1 Ca ag: 15.9*; CHRM4 agonist: 0.2; M1 PAM parental: 19.8; M4 antag: 3.2

Results for CCOc1cccc(NC(=O)C(Cc2cccs2)c2nn[nH]n2)c1 (centres undefined) ?
CHO-K1 Ca antag: 26.6*; CHRM4 PAM: -0.5; CHO-K1 Ca ag: -0.1; CHRM4 agonist: -0.1; M1 PAM parental: -9.0; M4 antag: 13.7

What do the screens show for `CC(=O)Nc1cccc(NC(=O)C2CCCO2)c1` (centres undefined)?
CHO-K1 Ca antag: -3.7; CHRM4 PAM: 5.0; CHO-K1 Ca ag: -0.2; CHRM4 agonist: 1.2; M1 PAM parental: 1.6; M4 antag: -7.7

Screening results: PubChem, The Scripps Research Institute Molecular Screening Center
